Inconclusive results are not listed. A call without a number means that no potency is given here. Values without a mark were called inactive. Calls of active or inactive are those of the source. Calls follow the shape of the dose curve; as a rule, active = well fitted cell-killing curve with a large enough effect in the repeat runs; inconclusive = weak or mixed curves, or effect the other way; inactive = flat fitted curve, though single readings scatter.
Columns and labels:
[1] = cAMP Responsive Elements (CRE) small molecule antagonists, cell-based qHTS assay: qHTS cell viability counter screen (AID 2060913); conditions: CRE-bla HEK293T viability, CellTiter-Glo luminescence, 5 h; series mostly up to 92.4 µM; also: nearly all actives have a fitted effect of over 40% in size
How it was run: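 HEK293T CRE-bla, 2,000 cells/well, 18 h preincubation; cpd in DMSO + NKH477 0.25 uM final, 3 h 37 C/5% CO2; LiveBLAzer 2 h RT, then CellTiter-Glo 30 min RT, luminescence.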

[2] = cAMP Responsive Elements (CRE) small molecule agonists, cell-based qHTS assay: qHTS cell viability counter screen (AID 2060914); conditions: CRE-bla HEK293T viability, CellTiter-Glo luminescence, 5 h; series mostly up to 92.4 µM; also: nearly all actives have a fitted effect of over 50% in size
How it was run: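 In the same wells as the reporter read, viability of CRE-bla HEK 293T cells was quantified by CellTiter-Glo luminescence after a 3 h compound exposure.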
Potency is read from the fitted curve at half-maximal effect.

SMILES | Potency [1] | Potency [2] | viability change, negative = cytotoxic [1] | activity change, negative = cytotoxicity [2]
O=[N+]([O-])c1cc(C(F)(F)F)c(Cl)c([N+](=O)[O-])c1Cl | inactive | inactive | – | –
C=CC(=O)OCC(C)C | inactive | inactive | – | –
ClC1=C(Cl)C2(Cl)C3C(Cl)C(Cl)CC3C1(Cl)C2(Cl)Cl (stereo unspecified) | 60.9 µM (active) | 54.5 µM (active) | – | –
c1ccc2c(c1)Oc1ccccc1O2 | inactive | inactive | – | –
CCCCC/C=C\C/C=C\C/C=C\C/C=C\CCCC(=O)NCC(=O)O | inactive | inactive | – | –
CC(Cc1ccccc1)NCCCCl (stereo unspecified) | inactive | inactive | – | –
Clc1c(Cl)c(Cl)c(Cl)c(Cl)c1Cl | – | – | 2.46% [at 8.39 µM] | 9.47% [at 8.39 µM]
C[C@]12C=CC(=O)C=C1CC[C@@H]1[C@@H]2CC[C@@]2(C)[C@H]1CC[C@]2(C)O | inactive | inactive | – | –
C=CC(N)=O | inactive | inactive | – | –
C1CN2CCN1CC2 | inactive | inactive | – | –
O.O.O.O=C([O-])[C@H]([O-])[C@@H]([O-])C(=O)[O-].O=C([O-])[C@H]([O-])[C@@H]([O-])C(=O)[O-].[K+].[K+].[Sb+3].[Sb+3] | inactive | inactive | – | –
Cl[C@H]1OCCO[C@@H]1Cl | inactive | inactive | – | –
CC(=O)Nc1ccc2c(c1)Cc1ccccc1-2 | inactive | inactive | – | –
Cc1ccc(N)cc1C | inactive | inactive | – | –
COP(=S)(OC)SCN1C(=O)c2ccccc2C1=O | inactive | inactive | – | –
CCc1cccc(C)c1N(C(=O)CCl)[C@@H](C)COC | inactive | inactive | – | –
CS(=O)(=O)c1ccc(C(=O)C2C(=O)CCCC2=O)c(Cl)c1COCC(F)(F)F | inactive | inactive | – | –
ClCC(Cl)(Cl)Cl | inactive | inactive | – | –
CC#C[C@]1(O)CC[C@H]2[C@@H]3C[C@H](C)C4=CC(=O)CC[C@]4(C)[C@H]3CC[C@@]21C | inactive | inactive | – | –
ClC(Cl)=C(c1ccc(Cl)cc1)c1ccccc1Cl | inactive | inactive | – | –
C=C(C)CN(CC)c1c([N+](=O)[O-])cc(C(F)(F)F)cc1[N+](=O)[O-] | inactive | inactive | – | –
CC(C)NCC(O)c1ccc(N)c(C#N)c1 (stereo unspecified) | inactive | inactive | – | –
N#CNC#N | inactive | inactive | – | –
NC(=S)c1c(Cl)cccc1Cl | inactive | inactive | – | –

SMILES | Potency [1] | Potency [2] | viability change, negative = cytotoxic [1] | activity change, negative = cytotoxicity [2]
Cc1nnc(-c2ccccc2)c(=O)n1N | inactive | inactive | – | –
CCOC(=O)CP(=O)(OCC)OCC | inactive | inactive | – | –
Brc1ccc(Oc2ccccc2)cc1 | inactive | inactive | – | –
O=C(O)C(Cl)(Cl)Cl | inactive | inactive | – | –
CCOc1cc(C=O)ccc1O | inactive | inactive | – | –
BrCBr | inactive | inactive | – | –
CC(Cc1ccc2c(c1)OCO2)NO (stereo unspecified) | inactive | inactive | – | –
NCC(O)c1ccc(O)cc1 (stereo unspecified) | inactive | inactive | – | –
O=C(O)CF | inactive | inactive | – | –
Cc1nn(-c2cc(NS(C)(=O)=O)c(Cl)cc2Cl)c(=O)n1C(F)F | inactive | inactive | – | –
Oc1cc(Cl)cc(Cl)c1 | inactive | inactive | – | –
CCOP(=S)(OCC)SCSc1cc(Cl)ccc1Cl | inactive | inactive | – | –
COc1ccc(O)c(C(C)(C)C)c1 | inactive | inactive | – | –
N#CCCCCC#N | inactive | inactive | – | –
CC(C)N(CCC(C(N)=O)(c1ccccc1)c1ccccn1)C(C)C (stereo unspecified) | inactive | inactive | – | –
N#CC(Br)Br | inactive | inactive | – | –
CCNc1nc(NC(C)C)nc(SC)n1 | inactive | inactive | – | –
CN[C@@H](C)[C@H](O)c1ccccc1 | inactive | inactive | – | –
OCC(O)CCl (stereo unspecified) | inactive | inactive | – | –
ClC1=C(Cl)[C@]2(Cl)[C@@H]3[C@@H]4C[C@@H]([C@H]5O[C@@H]45)[C@@H]3[C@@]1(Cl)C2(Cl)Cl | 54.5 µM (active) | 61.1 µM (active) | – | –
O=C(NC(=O)c1c(F)cccc1F)Nc1cc(Cl)c(OC(F)(F)C(F)F)c(Cl)c1 | inactive | inactive | – | –
O=C1c2ccccc2C(=O)c2ccccc21 | – | – | 7.37% [at 18.9 µM] | 0.739% [at 18.9 µM]
CCCOc1nn(C(=O)NS(=O)(=O)c2ccccc2C(=O)OC)c(=O)n1C | inactive | inactive | – | –
O=C(O)c1cc(I)cc(I)c1I | inactive | inactive | – | –

— PubChem BioAssay (Tox21)
